Results reported in PubChem BioAssay AID652105 (National Center for Advancing Translational Sciences (NCATS), 2013).
Among all 330,000 compounds or so, about 4,100 (1.2%) were called active. Roughly 2% stayed inconclusive and do not appear here. The full list was thinned out, with actives kept by preference. A number with no mark means an inactive call. Rule for the calls: active = max response of -50% or lower; inconclusive = between -30% and -50%; inactive = -30% or higher.

target: Phosphatidylinositol 5-phosphate 4-kinase type-2 alpha (Homo sapiens) (UniProt P48426); test: qHTS for Inhibitors of phosphatidylinositol 5-phosphate 4-kinase (PI5P4K); conditions: PI5P4Kalpha enzyme, ADP-Glo luminescence, 60 min; stronger effect = lower value; note: value at the top dose of about 77 µM
Description: In addition to finding PI5P, we discovered the type II phosphatidylinositol 5-phosphate 4-kinase (PI5P4K) family (alpha, beta, gamma isoforms) that catalyze the conversion of PI5P to PI(4,5)P2. Alternatively, PI(4,5)P2 can also be synthesized through phosphatidylinositol-4-phosphate (PI4P) by the type I phosphatidylinositol 4-phosphate 5-kinases (PI4P5K). These PI5P4K enzymes therefore represent one way by which cells can regulate endogenous PI5P levels and play important roles in insulin signaling and in stress responses.
This proposal aims to identify and optimize specific modulators of human PI5P4K, phosphatidylinositol-5-phosphate 4-kinase (Type II PIPK), a family of kinases that regulate AKT signaling and tumor cell growth. In this project we aim to identify inhibitors of human PI5P4K using a quantitative high-throughput screening approach against the MLSMR containing ~400,000 small molecules.
NIH Chemical Genomics Center [NCGC]
NIH Molecular Libraries Probe Centers Network [MLPCN]
Assay Submitter (PI): Atsuo Sasaki, Beth Israel Deaconess Medical Center
2 microL of PI5P4Kalpha/substrate buffer (columns 1-2, 5-48) are dispensed into Greiner white solid bottom 1536-well assay plates; column 3 receives only PI5P4Kalpha buffer as 0x substrate controls; column 4 receives only substrate buffer as 0x PI5P4Kalpha controls. Final assay buffer consists of 0.038 M HEPES pH 7.4, 0.28 mM EGTA, 0.1% CHAPS, and 5% DMSO (final concentration). Compounds are then transferred via Kalypsys pin tool equipped with 1536-pin array (10 nL slotted pins, V&P Scientific, San Diego, CA). Following addition of compound, 1 microL of ATP (5 microM final concentration, all columns) is added to initiate the reaction. ATP is diluted in an assay buffer consisting of 0.02 M HEPES pH 7.4, 60 mM MgCl2, 15 microM ATP, and 0.1% CHAPS. The plates are then incubated at room temperature for 60 minutes. ADP-Glo reagent 1 is added (2 microL) and plates incubated for 45 minutes, before ADP-Glo reagent 2 (4 microL) is added and plates incubated for 30 minutes. They are then transferred to a ViewLux high-throughput CCD imager (PerkinElmer) wherein single end-point measurements of luminescence are acquired using a clear filter.

Chain of Phosphatidylinositol 5-phosphate 4-kinase type-2 alpha (Homo sapiens) (P48426 whole entry, looked up, canonical isoform): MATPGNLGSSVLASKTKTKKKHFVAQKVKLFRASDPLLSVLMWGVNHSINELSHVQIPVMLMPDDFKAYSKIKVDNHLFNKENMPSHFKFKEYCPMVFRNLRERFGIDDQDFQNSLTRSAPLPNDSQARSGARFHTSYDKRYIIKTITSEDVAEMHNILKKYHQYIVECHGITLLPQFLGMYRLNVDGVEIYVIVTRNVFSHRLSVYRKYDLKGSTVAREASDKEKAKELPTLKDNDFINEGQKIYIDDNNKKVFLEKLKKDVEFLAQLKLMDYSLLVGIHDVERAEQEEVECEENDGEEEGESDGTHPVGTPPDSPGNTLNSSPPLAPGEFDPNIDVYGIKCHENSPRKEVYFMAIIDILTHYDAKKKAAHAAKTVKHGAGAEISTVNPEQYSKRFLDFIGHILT

Row | SMILES | max response
1 | CCCOc1ccc(F)cc1-c1cc(C(=O)Nc2ccc(F)cc2)[nH]n1 | 0.345%
2 | COc1ccc(CC(N)c2csc(NC(=O)Nc3ccc(C(C)C)cc3)n2)cc1 (stereo unspecified) | -8.9%
3 | O=c1[nH]n(-c2ccc([N+](=O)[O-])cc2)c(=O)c2ccccc12 | -53.6% (active)
4 | CC1(C(=O)Nc2cccc(Oc3ccccc3)c2)CCN1Cc1ccccc1Cl (stereo unspecified) | 19%
5 | Cc1ccnc(N2CCCC(C(=O)NC3CC3)C2)n1 (stereo unspecified) | -0.042%
6 | COc1ccc2[nH]c(=S)cc(C)c2c1 | -9.52%
7 | CCOc1ccc(-n2c(O)c(/C=N/Nc3nnc(C)c(=O)[nH]3)c3ccccc3c2=O)cc1 | -64% (active)
8 | CS(=O)(=O)c1ccc2nc(NC(=O)C3C4C=CC(C4)C3C(=O)O)sc2c1 (stereo unspecified) | -8.9%
9 | COCCN1C(=O)N[C@@H](c2ccccc2)C(C(=O)OC)=C1C | 3.31%
10 | O=[N+]([O-])c1cc(Cl)cc(/C=N/NC(=S)Nc2cc(S(=O)(=O)N3CCOCC3)ccc2Cl)c1O | -78.8% (active)
11 | Cc1ccc(OCc2n[nH]c(=S)n2-c2ccccc2)cc1 | -0.211%
12 | COc1ccc(C(=O)N2CCCCC2c2cc(C(=O)Nc3ccc(F)c(Cl)c3)no2)cc1 (stereo unspecified) | -6.25%
13 | O=C(COC(=O)c1cc(S(=O)(=O)N2CCCCC2)ccc1Cl)NCc1ccco1 | -24.6%
14 | CC(C)c1ccc(Nc2nnc(SCC(=O)c3nnc(-c4ccccc4)o3)s2)cc1 | -79.1% (active)
15 | COc1ccc(NC(=O)CCC(=O)Nc2nnc(C3CCCCC3)s2)cc1 | 0.477%
16 | NC(=O)CSc1nnc(NC(=O)c2ccc3ccccc3c2)s1 | -9.56%
17 | Cc1sc2nc(CSCC(=O)NC3CCCCC3)[nH]c(=O)c2c1C | -13.2%
18 | CCOC(=O)C1=CC[C@@H](c2ccncc2)N(S(=O)(=O)c2ccc(C)cc2)C1 | -0.549%
19 | O=C(c1ccccc1)c1ccc(C(=O)N2CCN(c3ccccc3)CC2)cc1 | 6.71%
20 | O=C(c1ccc(CS(=O)Cc2ccccc2Cl)o1)N1CCN(c2ccccc2)CC1 (stereo unspecified) | -2.59%
21 | O=C(N/N=C/c1ccco1)c1ccc(C(=O)N/N=C/c2ccco2)o1 | -70.9% (active)
22 | Nc1ccccc1SC(C[N+](=O)[O-])c1ccccc1 (stereo unspecified) | -75.7% (active)
23 | CCCCOCCCNC(=O)C[C@@H]1C[C@@]2(C(=O)OCC)CCCC=C2N(CCC2=CCCCC2)C1=O | 1.62%

Row | SMILES | max response
24 | CCOC(=O)C(C(=O)c1ccccc1)C(c1ccccc1)c1nccc2ccccc12 (stereo unspecified) | -6.07%
25 | O=C(c1cccnc1)N(c1cc2sc(=O)oc2c2ccccc12)S(=O)(=O)c1ccccc1 | -69.2% (active)
26 | O=C(N/N=C/c1ccc(Cl)cc1)c1nc2ccc([N+](=O)[O-])cc2c(=O)[nH]1 | -60.4% (active)
27 | COCCNC(=O)Nc1ccc2nc(-c3ccco3)c(-c3ccco3)nc2c1 | -88.9% (active)
28 | Nc1ccc2nc3c(=O)[nH]c(=S)[nH]c3nc2c1 | -105% (active)
29 | CN(Cc1cn(Cc2ccc(C(F)(F)F)cc2)nn1)C1CN(Cc2cn(Cc3ccc(C(F)(F)F)cc3)nn2)S(=O)(=O)C1 (stereo unspecified) | 11.5%
30 | Cc1ccc(NC(=O)CC2S/C(=N/N=C3\CCCc4ccccc43)NC2=O)cc1 (stereo unspecified) | 27.6%
31 | O=C(Nc1ccc(S(=O)(=O)Nc2nccs2)cc1)c1cc(=O)[nH]c2ccccc12 | -12.6%
32 | O=C(C[C@H]1C[C@@H]2c3cc(NC(=O)C4CCC4)ccc3O[C@@H]2[C@H](CO)O1)NC1CCCCC1 | -3.63%
33 | Cc1ccc(CSCC(=O)N(C)CC(=O)Nc2cccc(F)c2)cc1 | 4.92%
34 | O=C(COC(=O)Cc1ccc(Cl)cc1Cl)NCc1ccco1 | 0.392%
35 | CC(=O)c1cc(-c2ccccc2)[nH]c1N1CCCC1 | -3.68%
36 | CN1CCN(C(=O)c2ccc(-c3cc4nc(NCc5cccnc5)n(C)c(=O)c4s3)cc2)CC1 | 2.18%
37 | COc1ccccc1CNc1nc(Nc2ccccc2Cl)c2sccc2n1 | -3.83%
38 | COc1ccc(-c2ccc3[nH]c4c(c3c2)CCN2C[C@H]3[C@H](C)ON(C)[C@H]3C[C@@H]42)cc1 | 0.74%
39 | O=C(NNC(=S)NCc1ccco1)C(c1ccccc1)c1ccccc1 | -8.48%
40 | Cc1cc2nc(-c3ccco3)c(Cc3cccc(F)c3)n2c(C)c1Br | -66.2% (active)
41 | CCOC(=O)C1(C)CCCN(C(=O)c2ccc(F)c(Cl)c2)C1 (stereo unspecified) | -14.5%
42 | Cc1cccc(-c2cnc(C(O)c3cc(C)cc(C)c3)[nH]2)c1 (stereo unspecified) | 0.164%
43 | COC(=O)[C@]12CCCCC=C1N(Cc1ccccc1)C(=O)[C@H](CC(=O)NCc1ccc(C)o1)C2 | -16.1%
44 | COc1ccc(-c2nc3ccc(Br)cn3c2Cc2ccc(C)cc2)cc1OC | -8.6%
45 | CN(C)[C@@H]1C(=O)C(C(N)=O)=C(O)[C@@]2(O)C(=O)C3=C(O)c4c(O)ccc(Cl)c4[C@@H](O)[C@H]3C[C@@H]12 | -11.8%
46 | O=C(NCC(=O)N1CCCC(C(F)(F)F)C1)c1ccccc1F (stereo unspecified) | 3.2%
